In assay [1] the target is Progesterone receptor (Homo sapiens) (UniProt P06401). Put plainly: qHTS assay to identify small molecule agonists of the progesterone receptor (PR) signaling pathway (AID 1346784; calls by dose curve; note: nearly all actives have a fitted effect of over 30% in size). The gist of the method:
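Compounds were tested for PR agonism in HEK 293T cells bearing a beta-lactamase gene under UAS control. Treatment lasted 16 hr at 37C; signal came from fluorescence of a FRET substrate.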

For assay [2] the target is unchanged. Briefly: qHTS assay to identify small molecule antagonists of the progesterone receptor (PR) signaling pathway (AID 1346795; active = well fitted inhibition curve with a large enough effect in the signal ratio in the repeat runs, not every such curve was filed as active; the % refers to the signal ratio; note: potency is the fitted concentration of half-maximal effect). The gist of the method:
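In HEK293T cells bearing the PR-UAS-bla reporter, compound effects on promegestone-driven (1 nM) beta-lactamase expression are assessed after 16 hr using a fluorescent FRET substrate incubated 2 hr at room temperature.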
On the technique in general: Quantitative high-throughput screening tests each substance at several concentrations.

A short description of assay [3]: qHTS assay to identify small molecule agonists of the progesterone receptor (PR) signaling pathway - cell viability counter screen (AID 1346799; calls by dose curve; note: nearly all actives have a fitted effect of over 45% in size; note: potency is the fitted concentration of half-maximal effect). Summed up:
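Here, 3,000 PR-UAS-bla HEK293T cells per well were treated with compounds for 16 hr after a 6 hr preincubation at 37C and 5% CO2; cell viability is the CellTiter-Glo luminescence signal.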

Assay [4] in a line: qHTS assay to identify small molecule agonists of the TGF-beta/Smad signaling pathway - cell viability counter screen (AID 1346829). Note: nearly all actives have a fitted effect of over 45% in size. Note: potency is the fitted concentration of half-maximal effect. Summed up: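 Same-well cytotoxicity: CellTiter-Glo added after the 2 hr room-temperature beta-lactamase substrate step, luminescence measured 30 min later; cells had 5 hr of compound at 37 C.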
The target of assay [5] is Thyrotropin-releasing hormone receptor (Homo sapiens) (UniProt P34981). Briefly: qHTS assay to identify small molecule antagonists of the thyrotropin-releasing hormone receptor (TRHR) signaling pathway (AID 1346877; active = well fitted inhibition curve with a large enough effect in the repeat runs, not every such curve was filed as active; note: series mostly up to about 51 µM). The gist of the method: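 Antagonist mode: after a 5 min room-temperature compound exposure, cells were stimulated with 1 nM (final) TRH. Dye-loaded TRHR-HEK293 cells were used, and calcium-dependent fluorescence was followed for 3 min, with 15-point titrations run in triplicate.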

For assay [6] the target is unchanged. Put plainly: qHTS assay to identify small molecule agonists of the thyrotropin-releasing hormone receptor (TRHR) signaling pathway (AID 1346891; calls by dose curve; note: series mostly up to about 58 µM). The gist of the method: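 Screening of agonists relied on calcium signalling in HEK293 cells expressing human TRHR: dye loading 2 h at 37 °C preceded compound addition and a 3-min fluorescence time course.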
The nature of assay [7]: qHTS assay to identify small molecule agonists of the TGF-beta/Smad signaling pathway (AID 1346859; active = well fitted activation curve with a large enough effect in the signal ratio in the repeat runs, not every such curve was filed as active; the % refers to the signal ratio; note: series mostly up to about 77 µM). Summed up:
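Each well held 4,000 SBE-bla HEK 293T cells incubated overnight before compound addition; 5 hr later the cleavable FRET substrate went on for 2 hr at room temperature, and fluorescence was read at two emissions.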

Assay [8] is described as follows: Human pregnane X receptor (PXR) small molecule agonists, qHTS cell viability counter screen (AID 1346977). Note: nearly all actives have a fitted effect of over 50% in size. Note: potency is the fitted concentration of half-maximal effect. The gist of the method:
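Tox21 qHTS format; PXR-Luc HepG2, 2,000/well, charcoal-stripped FBS 5%. Cpd exposure 24hr. Read: CellTiter-Fluor fluorescence, multiplexed with luciferase.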

A short description of assay [9]: qHTS assay to identify small molecule antagonists of the progesterone receptor (PR) signaling pathway - cell viability counter screen (AID 1346798). Note: nearly all actives have a fitted effect of over 50% in size. Note: potency is the fitted concentration of half-maximal effect. The gist of the method: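 Following a 4 hr attachment, PR-UAS-bla HEK293T cells in charcoal-stripped FBS medium were exposed to compounds with R5020 for 16 hr; CellTiter-Glo was added and luminescence read after 30 min at room temperature.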

The nature of assay [10]: qHTS assay to identify small molecule antagonists of the TGF-beta/Smad signaling pathway - cell viability counter screen (AID 1346824). Note: nearly all actives have a fitted effect of over 50% in size. Note: potency is the fitted concentration of half-maximal effect. Summed up: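 Cytotoxicity counter-screen run in the same wells as the beta-lactamase Smad reporter read: CellTiter-Glo luminescence after 30 min at room temperature. HEK 293T SBE-bla cells had 5 hr compound exposure at 37 C with TGF-beta1 (0.25 ng/mL stock).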

Experimental findings from PubChem BioAssay (Tox21) are described below.

Values joined by “and” are separate entries in the source; they are usually repeats but may differ in a detail not shown here. Equal values may be shown once. Results filed as inconclusive are left out. Some compounds were tested as several samples or in several runs, with calls that do not always agree. Active and inactive are the calls of the source. Unless noted, calls come from the whole dose curve; as a rule, active = well fitted curve in the direction sought with a large enough effect in the repeat runs; inconclusive = weak or mixed curves; inactive = no such curve, though single readings can be large; an effect the other way counts as inactive or inconclusive. Starred links: 1 amine or outer side, 2 acyl side, 3 side chain; linkers in the order of their positions; H or OH if unused. Positions of bridges follow the written chain, without caps; N, C: chain ends. Non-standard residues stand in square brackets, D forms with d. Residues, ends and D or L forms follow the SMILES beside them. Chains are numbered I, II in the order given. Actinocin(9to1) = Cc1c2oc3c(C)ccc(C(=O)[*:1])c3nc-2c(C(=O)[*:2])c(N)c1=O; NMeV = CN[C@H](C(=O)O)C(C)C; Sar = CNCC(=O)O

Progesterone receptor (Homo sapiens), sequence (P06401 whole entry, looked up): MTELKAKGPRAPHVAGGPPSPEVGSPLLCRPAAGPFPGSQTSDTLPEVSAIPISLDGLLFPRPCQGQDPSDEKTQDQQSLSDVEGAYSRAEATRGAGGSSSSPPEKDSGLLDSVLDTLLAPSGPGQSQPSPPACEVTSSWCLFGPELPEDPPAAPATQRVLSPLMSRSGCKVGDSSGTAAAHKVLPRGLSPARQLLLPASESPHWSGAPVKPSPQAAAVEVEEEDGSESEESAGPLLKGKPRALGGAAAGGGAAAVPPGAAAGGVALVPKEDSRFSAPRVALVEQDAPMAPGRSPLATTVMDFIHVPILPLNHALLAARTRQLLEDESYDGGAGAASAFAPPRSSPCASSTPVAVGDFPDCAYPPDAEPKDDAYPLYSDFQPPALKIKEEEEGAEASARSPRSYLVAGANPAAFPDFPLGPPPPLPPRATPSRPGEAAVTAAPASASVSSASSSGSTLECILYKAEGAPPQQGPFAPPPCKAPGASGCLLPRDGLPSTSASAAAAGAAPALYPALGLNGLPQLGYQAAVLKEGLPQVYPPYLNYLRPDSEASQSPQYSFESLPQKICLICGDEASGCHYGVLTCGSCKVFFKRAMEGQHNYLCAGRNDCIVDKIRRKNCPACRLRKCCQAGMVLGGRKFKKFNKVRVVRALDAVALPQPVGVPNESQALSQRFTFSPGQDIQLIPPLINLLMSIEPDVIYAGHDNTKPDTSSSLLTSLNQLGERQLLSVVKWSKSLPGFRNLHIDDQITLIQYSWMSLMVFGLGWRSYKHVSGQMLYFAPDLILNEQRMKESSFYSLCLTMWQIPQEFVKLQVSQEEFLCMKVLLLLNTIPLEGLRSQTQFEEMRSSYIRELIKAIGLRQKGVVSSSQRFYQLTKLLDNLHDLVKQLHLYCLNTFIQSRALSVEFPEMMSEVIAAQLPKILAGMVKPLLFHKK
Thyrotropin-releasing hormone receptor (Homo sapiens), sequence (P34981 whole entry, looked up): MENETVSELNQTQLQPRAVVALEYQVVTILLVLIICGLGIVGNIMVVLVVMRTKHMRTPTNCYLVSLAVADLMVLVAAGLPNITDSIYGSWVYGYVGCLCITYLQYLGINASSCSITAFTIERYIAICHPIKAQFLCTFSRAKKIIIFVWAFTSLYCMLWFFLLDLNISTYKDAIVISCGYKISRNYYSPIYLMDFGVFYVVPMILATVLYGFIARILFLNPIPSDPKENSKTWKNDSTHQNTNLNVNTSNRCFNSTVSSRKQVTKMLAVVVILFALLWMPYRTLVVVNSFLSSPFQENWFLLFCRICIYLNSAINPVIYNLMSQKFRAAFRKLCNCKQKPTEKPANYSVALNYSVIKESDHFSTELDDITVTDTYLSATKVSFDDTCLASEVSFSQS

For the compound `CCN(CC)C(=S)SSC(=S)N(CC)CC`, the Potency entry in assay [1], in assay [3], in assay [4], in assay [5] and in assay [6] was “inactive” each time. For the same compound, the Potency in assay [2] is 0.237 µM (active).
Regarding `Cc1cc(C2(c3cc(C)c(O)cc3C)OS(=O)(=O)c3ccccc32)c(C)cc1O`, the Potency entry in assay [1], in assay [3] and in assay [4] was “inactive” in each case. Besides, the Potency is 61.1 µM (active) in [2]; 35.5 µM (active) and 13.7 µM (active) in assay [8]. The outcome in [7] was inactive.
In the case of `c1cc(C(c2ccc(OCC3CO3)cc2)C(c2ccc(OCC3CO3)cc2)c2ccc(OCC3CO3)cc2)ccc1OCC1CO1` (stereo not drawn), the Potency entry in assay [1], in assay [9], in assay [3], in [10], in assay [4] and in assay [5] was “inactive” throughout. The Potency result in assay [6] and in assay [8] was “inactive” throughout.
As to `O=C1CC2(CCCC2)CC(=O)N1CCCCN1CCN(c2ncccn2)CC1`, the Potency result in assay [1], in assay [9], in [4], in assay [5], in assay [6] and in assay [8] was “inactive” throughout. For the same compound, in assay [3], the Potency is 5.45 µM (active) and inactive. In assay [7], the compound was classed as inactive.
Turning to `O=C(O)Cn1cnnn1`, the Potency result in assay [1], in assay [2], in assay [9], in assay [4], in assay [5] and in assay [6] was “inactive” throughout. For the same compound, in assay [8], the Potency entry is “inactive”.
As to `CCC(CO)(CO)COCC(CC)(CO)CO`, the Potency result in [1], in assay [9], in assay [3], in [4], in assay [5] and in [6] was “inactive” in each case. Moreover, the Potency result in assay [8] was “inactive”.
Take `Cc1scc2c1N(C(=O)CN1CCN(C)CC1)c1ccccc1NC2=O`: the Potency entry in [2], in assay [9], in [3], in assay [10], in [4] and in assay [5] was “inactive” in each case. The Potency result in assay [6] and in assay [8] was “inactive” each time.
On to `O=C(Nc1ccccc1SSc1ccccc1NC(=O)c1ccccc1)c1ccccc1`, for which the Potency entry in assay [1], in assay [9], in [4], in [5], in assay [6] and in [8] was “inactive” in each case. Besides, the compound was classed as inactive in assay [7].
For the compound `CC(=O)OCCOCCOCCOC(C)=O`, the Potency entry in assay [2], in assay [9], in [3], in assay [10], in assay [4] and in assay [5] was “inactive” throughout. Moreover, the Potency entry in assay [6] and in assay [8] was “inactive” in each case. The compound was classed as inactive in [7].
With `CCCCCCCCCCCC[N+](C)(C)C`, the Potency entry in [1], in [4], in assay [5] and in assay [6] was “inactive” in each case.
For `Clc1ccc2c(c1)C(N1CCNCC1)=Nc1ccccc1O2`, the Potency in assay [2] was 5.45 µM (active) and inactive; in assay [8], 29.8 µM (active). Also, the Potency result in assay [9], in assay [3], in assay [10], in [4], in assay [5] and in assay [6] was “inactive” in each case. For the same compound, in assay [7], the compound was called inactive.
Consider `CC(C)(C)c1ccccc1`, for which the Potency result in assay [2], in assay [9], in assay [3], in assay [4], in assay [5] and in [6] was “inactive” throughout. Further, the Potency result in [8] was “inactive”. Also, the outcome in assay [7] was inactive.
As for `COc1ccc(CCN2CCC(Nc3nc4ccccc4n3Cc3ccc(F)cc3)CC2)cc1`, the Potency in [2] was 18.8 µM (active); in [9] it was 17.6 µM (active) and 23.7 µM (active); in [3], 14 µM (active); in [10], 39.8 µM (active); in assay [4], 44.6 µM (active); in assay [8] it was 3.94 µM (active) and 13.3 µM (active). The Potency result in assay [5] and in assay [6] was “inactive” in each case.
Consider `CCCCOCCOC(=O)c1ccccc1C(=O)OCCOCCCC`, for which, in assay [2], the Potency was 53.3 µM (active). Moreover, the Potency result in assay [9], in [3], in [10], in assay [4], in [5] and in [6] was “inactive” each time. Further, in assay [8], the Potency entry is “inactive”. Further, the compound was called inactive in [7].
Regarding `CCC(C)(C)C(=O)O[C@H]1C[C@@H](C)C=C2C=C[C@H](C)[C@H](CC[C@@H]3C[C@@H](O)CC(=O)O3)[C@H]21`, the Potency result in assay [1], in [9], in [10], in assay [4], in assay [5] and in assay [6] was “inactive” throughout. For the same compound, in assay [7], the compound was called inactive.
For `CCOC(=O)C(C)C(C)=O` (stereo not drawn), the Potency result in [2], in assay [9], in assay [3], in assay [10], in assay [4] and in [5] was “inactive” throughout. The Potency result in assay [6] and in [8] was “inactive” in each case. Besides, the result in assay [7] was inactive.
For `O=C1NCC2(CCN(CCc3ccccc3)CC2)O1`, the Potency entry in [2], in assay [9], in assay [3], in assay [10], in assay [4] and in assay [5] was “inactive” each time. Besides, the Potency result in assay [6] and in [8] was “inactive” in each case.
In the case of `O=C1Nc2ccccc2C1(c1ccc(O)cc1)c1ccc(O)cc1`, the Potency result in assay [1], in [4] and in assay [8] was “inactive” in each case.
`CC(N)=O`: the Potency result in assay [1], in assay [9], in assay [10], in assay [4], in [5] and in assay [6] was “inactive” each time. Moreover, in [8], the Potency entry was “inactive”. The result in [7] was inactive.
Turning to `CCCCN(CCO)CCCC`, the Potency result in assay [2], in assay [9], in assay [3], in assay [10], in assay [4] and in assay [5] was “inactive” each time. The Potency entry in [6] and in [8] was “inactive” in each case. Also, the outcome in assay [7] was inactive.
For the compound `COC(c1ccccc1)(c1ccccc1)[C@H](Oc1nc(C)cc(C)n1)C(=O)O`, the Potency result in assay [1], in assay [3], in assay [10], in assay [4] and in [8] was “inactive” each time.
In the case of `CCCCC(CC)COC(=O)CC(C(=O)OCC(CC)CCCC)S(=O)(=O)O` (stereo not drawn), the Potency result in [1], in assay [4], in assay [5] and in assay [6] was “inactive” each time. Also, the Potency in [3] is 29.5 µM (active); in assay [8], 70.8 µM (active) and 61.1 µM (active). Further, the call in assay [7] was inactive.
Regarding `N[C@@H]1CONC1=O`, the Potency entry in assay [2], in assay [9], in assay [3], in assay [4] and in [8] was “inactive” throughout.
Regarding `Cc1c2oc3c(C)ccc(C(=O)N[C@@H]4C(=O)N[C@H](C(C)C)C(=O)N5CCC[C@H]5C(=O)N(C)CC(=O)N(C)[C@@H](C(C)C)C(=O)O[C@@H]4C)c3nc-2c(C(=O)N[C@@H]2C(=O)N[C@H](C(C)C)C(=O)N3CCC[C@H]3C(=O)N(C)CC(=O)N(C)[C@@H](C(C)C)C(=O)O[C@@H]2C)c(N)c1=O` (I: T[dV]P[Sar][NMeV] / II: T[dV]P[Sar][NMeV]; ester I:1-I:C, II:1-II:C; linker I:N-II:N via Actinocin(9to1)), the Potency entry in assay [1], in assay [10], in [4], in assay [5] and in assay [6] was “inactive” each time. Moreover, the result in [7] was inactive. Besides, the Potency in assay [8] is 29.8 nM (active) and 47.3 nM (active).
Regarding `NNCCc1ccccc1`, the Potency result in [2], in assay [9], in assay [3], in assay [4], in assay [5] and in assay [6] was “inactive” throughout. Further, the Potency result in assay [8] is “inactive”. The compound was called inactive in assay [7].
For the compound `Cc1cccc([N+](=O)[O-])c1C(=O)O`, the Potency result in assay [2], in assay [9], in [3], in [4] and in assay [8] was “inactive” in each case. In assay [7], the call was inactive.
Consider `Nc1nc(=S)c2[nH]cnc2[nH]1`, for which the Potency result in assay [2], in [9], in assay [10], in assay [5], in assay [6] and in assay [8] was “inactive” throughout. Also, in [3], the Potency is 4.73 µM (active).
